Data reported in PubChem BioAssay (NCI).
Compounds without any hit were thinned out: in the full panel of roughly 83,000, 20% have a hit.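 Negative percent growth values reflect cell death: -40 means 40% of the cells present at the start died, and -100 means all died.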 A number with no mark means an inactive call. Activity calls are given as the source filed them. Rule for the calls: active = growth percent below 10; inactive = the rest.

Assays:
Experiment in all cases: NCI-60 one-dose screen, 48 h (100 = growth as untreated, 0 = no growth, -100 = all killed)
Conditions in all cases: 10 µM unless noted
[1] = test system: SR leukemia
[2] = test system: OVCAR-8 ovarian
[3] = test system: OVCAR-5 ovarian
[4] = test system: OVCAR-4 ovarian
[5] = test system: SK-OV-3 ovarian
[6] = test system: IGROV1 ovarian
[7] = test system: OVCAR-3 ovarian
[8] = test system: HS 578T breast
[9] = test system: NCI/ADR-RES ovarian
[10] = test system: RPMI-8226 leukemia

| Structure (SMILES) | growth [1] | growth [2] | growth [3] | growth [4] | growth [5] | growth [6] | growth [7] | growth [8] | growth [9] | growth [10] |
| --- | --- | --- | --- | --- | --- | --- | --- | --- | --- | --- |
| COc1ccc(C2CC(c3ccc4c(c3)OCO4)=NN2C=O)cc1 (stereo not drawn) | 100% | 106% | 110% | 92.8% | 108% | 127% | 128% | 115% | 103% | – |
| N#CC1c2ccccc2C=CN1C(=O)N(c1ccccc1)c1ccccc1 (stereo not drawn) | 1.1% (active) | 76% | 107% | 77% | 110% | 13.5% | -34.3% (active) | 52.9% | 96.2% | – |
| O=C(Nc1ccccc1S)c1ccccc1 | 82.6% | 105% | 123% | 98.4% | 115% | 107% | 112% | 103% | 98.1% | – |
| Clc1ccc2c(c1)C(Br)c1cc(Cl)cc(Cl)c1-2 (stereo not drawn) | -4.33% (active) | 101% | 84.4% | 88.5% | 80% | 57.1% | 91.7% | 65.1% | 96.1% | – |
| COC(=O)[C@H]1[C@H]2C[C@@H]3c4[nH]c5cc(OC)ccc5c4CCN3C[C@H]2C[C@@H](OC(=O)/C=C/c2cc(OC)c(OC)c(OC)c2)[C@@H]1OC | -7.74% (active) | 50.6% | 113% | 13.6% | 98.6% | 38.4% | -42.8% (active) | 69.3% | 49.1% | – |
| C(=C1c2ccccc2-c2ccccc21)c1ccncc1 | 9.55% (active) | 64.1% | 81% | 57.1% | 75.5% | 44.9% | 5.44% (active) | 49.5% | 4.8% (active) | – |
| C=CCNC(=O)/C(=C/c1cccc([N+](=O)[O-])c1)NC(=O)c1ccccc1 | 207% | – | 101% | 99.3% | 99.9% | – | 108% | 108% | 106% | 108% |
| COc1ccc(/C=C2/SC(=Nc3c(C)nn(-c4ccccc4)c3N)NC2=O)cc1 | 14.9% | 70.2% | 76.2% | 51.9% | 54.2% | 27.2% | -28.9% (active) | 31.7% | 42% | – |
| CC(=O)Nc1cc2c3c(cccc3c1)-c1ccccc1-2 | 81.6% | 86.1% | 85.6% | 71.5% | 105% | 59% | 92.8% | 112% | 84.5% | – |
| C1CCC(C(CC2CCCCN2)C2CCCCC2)CC1 (stereo not drawn) | -39.7% (active) | – | – | – | -52.3% (active) | 6.73% (active) | -3.79% (active) | 57% | 14.3% | 5.39% (active) |
| CC(=O)Nc1c(Cl)cc2c(c1Cl)Cc1cc([N+](=O)[O-])ccc1-2 | 70% | 77.7% | 117% | 81.2% | 84.4% | 117% | 72% | 34.6% | 94.8% | – |
| Nc1ncnc2c1CN(Cc1ccccc1)CC2 | 94.6% | 106% | 114% | 102% | 103% | 118% | 129% | 119% | 104% | – |
| CC(=O)Nc1c(Cl)cc2c(c1Cl)Cc1ccccc1-2 | 101% | 102% | 85.4% | 100% | 113% | 93% | 105% | 114% | 103% | – |
| COC(=O)C1(NC(=O)CNC(=O)OCc2ccccc2)CCCC1 | 100% | 106% | 103% | 98.3% | 111% | – | 149% | 131% | 111% | – |
| CN(C)c1ncnc2c1ncn2C1CCCCO1 (stereo not drawn) | 87.7% | 107% | 104% | 104% | 107% | 112% | 113% | – | 108% | – |
| Cc1nn(-c2ccccc2)cc1/C=C1\SC(N2CCCCC2)=NC1=O | 8.09% (active) | 81.4% | 103% | – | 119% | 68.1% | 96.4% | 99.7% | 89.7% | – |
| O=C1OC(Oc2ccccc2)(c2ccccc2)c2ccccc21 (stereo not drawn) | 79.1% | 102% | 99.6% | – | 106% | 107% | 97% | 101% | 100% | – |
| Cc1[nH]cnc1/C=C1\SC(N2CCCCC2)=NC1=O | 97.7% | 105% | 107% | – | 108% | 100% | 124% | 120% | 106% | – |
| CC[C@@H](c1ccc(O)c(O)c1)[C@@H](CC)c1ccc(O)c(O)c1 | 52.6% | 101% | 115% | 68.1% | 122% | 98.1% | 50.6% | – | 99.9% | – |
| CS(=O)(=O)N1CCN(Cc2cc3nc(-c4cccc5[nH]ncc45)nc(N4CCOCC4)c3s2)CC1 (tested in a mixture with another compound) | 23.2% | 26.1% | 21.5% | 39.7% | -25.6% (active) | -30.2% (active) | 12.4% | – | 29.6% | – |
| O=C1OC2(c3ccccc31)c1ccccc1-c1ccccc12 | 41.4% | 101% | 88.4% | – | 91.7% | 90.6% | 93.6% | 83.4% | 90.8% | – |
| CCOC(=O)Nc1ccc2c3c(cccc13)-c1ccccc1-2 | 13.6% | – | 63.6% | 48.5% | 62.7% | 20.9% | -19.8% (active) | 16.6% | 7.96% (active) | – |
| COc1cccc(C=Nc2cc(C(C)C)c(O)cc2C)c1O | 113% | 98.8% | 101% | 101% | 89.2% | 111% | 100% | – | 104% | – |
| CCCCCCCSc1ncnc2[nH]ncc12 | 79.3% | 86.9% | 92% | 96.7% | 101% | 81.7% | 79.9% | – | 84.6% | – |
| C(=C1c2ccccc2-c2ccccc21)c1ccccn1 | 22.6% | 93.4% | 87.3% | 70.7% | 95.5% | 74.1% | 53.1% | 65.4% | 31.1% | – |
| C=C1CCC2C(C)(COC(=O)CC)C(OC(=O)CC)CCC2(C)C1C/C=C1/C(=O)OCC1OC(=O)CC (stereo not drawn) | -23% (active) | -13.9% (active) | -1.17% (active) | 18.7% | 103% | -0.405% (active) | -86.1% (active) | – | -22.9% (active) | – |
| COc1ccc(C2=NN(C(N)=S)C(c3ccc4c(c3)OCO4)C2)cc1 (stereo not drawn) | 4.75% (active) | 20.9% | 75.1% | – | 33.8% | -22% (active) | -21.5% (active) | -13% (active) | 5.5% (active) | – |
| Nc1ccccc1-c1ccn[nH]1 | 99.7% | 103% | 83% | – | 92.1% | 84.2% | 91.6% | 100% | 105% | – |
| COc1ccc(/C=C/C(=O)c2cccc(NS(C)(=O)=O)c2)cc1 | -10.2% (active) | – | 94.9% | 81.5% | 110% | 7.92% (active) | 78.1% | 83.2% | 85.2% | – |
